Growth data for 7 compounds are collected here from PubChem BioAssay (NCI).

Some test systems named below: HCT-15 colon; HT29 colon; SNB-75 CNS; SNB-19 CNS; U251 CNS; PC-3 prostate; SK-MEL-5 melanoma; UACC-62 melanoma; LOX IMVI melanoma; SK-MEL-28 melanoma; SK-MEL-2 melanoma; EKVX NSCLC; SN12C renal; UO-31 renal; TK-10 renal; ACHN renal; CAKI-1 renal; A498 renal; CCRF-CEM leukemia; MOLT-4 leukemia.
What all share (assay): NCI-60 one-dose screen, 48 h (100 = growth as untreated, 0 = no growth, -100 = all killed)
Holding throughout (conditions): 10 µM unless noted

Each structure is given as a SMILES string. The panel holds about 83,000 compounds, 20% with a hit somewhere; the sample as a whole holds those more often.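 Assay: single dose, 48 h. Readout: percent growth (0 = no net growth; negative = cell death). Active: <10.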 Unmarked numbers belong to inactive results. Active and inactive are the calls of the source.

As for `CCCNNC(=O)/C=C/c1ccc(CNCCc2c(C)[nH]c3ccccc23)cc1`, the growth was 42.8% [2.5 µM] with HCT-15 colon; 5.78% [2.5 µM] (active) in the experiment on HT29 colon; 56.9% [2.5 µM] with SNB-75 CNS; 28.6% [2.5 µM] in the experiment with SNB-19 CNS; 8.11% [2.5 µM] (active) in the experiment on U251 CNS; 31.5% [2.5 µM] with PC-3 prostate. Further, the growth was -13.3% [2.5 µM] (active) in the experiment with SK-MEL-5 melanoma; -46% [2.5 µM] (active) in the experiment on UACC-62 melanoma; 0.891% [2.5 µM] (active) with LOX IMVI melanoma; 10.1% [2.5 µM] in the experiment on SK-MEL-28 melanoma; 13.7% [2.5 µM] in the experiment with SK-MEL-2 melanoma; 50.4% [2.5 µM] in the experiment with EKVX NSCLC. In addition, the growth was 26.3% [2.5 µM] in the experiment with SN12C renal; 13.8% [2.5 µM] in the experiment on UO-31 renal; -16.2% [2.5 µM] (active) in the experiment on TK-10 renal; -15.4% [2.5 µM] (active) in the experiment with ACHN renal; -4.92% [2.5 µM] (active) with CAKI-1 renal; -37.6% [2.5 µM] (active) in the experiment with A498 renal. The growth in the experiment with CCRF-CEM leukemia is 27.6% [2.5 µM]; with MOLT-4 leukemia it was 13.3% [2.5 µM].
Take `N=C1/C(=C2\NC3C=CC=CC3S2)C(c2ccc(Cl)cc2)C2C(=O)N(c3ccccc3)C(=S)N12` (stereo not given): the growth is 110% in the experiment with HCT-15 colon; 107% with HT29 colon; 106% in the experiment on SNB-75 CNS; 96.6% in the experiment on SNB-19 CNS; 101% in the experiment with U251 CNS; 94.3% with PC-3 prostate. Besides, the growth in the experiment on SK-MEL-5 melanoma was 99.4%; in the experiment on UACC-62 melanoma, 94.1%; in the experiment on LOX IMVI melanoma, 98.2%; in the experiment on SK-MEL-28 melanoma, 103%; in the experiment with SK-MEL-2 melanoma, 107%; with EKVX NSCLC, 104%. Further, the growth was 99.7% in the experiment with SN12C renal; 81.6% in the experiment on UO-31 renal; 123% in the experiment on TK-10 renal; 103% in the experiment on ACHN renal; 99.6% in the experiment on CAKI-1 renal; 116% with A498 renal. Besides, the figures for the growth with CCRF-CEM leukemia and in the experiment on MOLT-4 leukemia were 101% and 88.3%, respectively.
Turning to `CCNC(=S)n1nc(SC)c(C(=O)OCC)c1N`, the growth with HCT-15 colon is 96.3%; in the experiment with HT29 colon it was 102%; in the experiment with SNB-75 CNS, 89.5%; in the experiment with SNB-19 CNS, 93.6%; in the experiment on U251 CNS it was 109%; in the experiment with PC-3 prostate it was 102%. The growth is 96.1% in the experiment with SK-MEL-5 melanoma; 81.6% with UACC-62 melanoma; 95.4% with LOX IMVI melanoma; 102% in the experiment on SK-MEL-28 melanoma; 105% with SK-MEL-2 melanoma; 101% in the experiment on EKVX NSCLC. Moreover, the growth in the experiment with SN12C renal was 97.6%; with UO-31 renal it was 77.8%; in the experiment on TK-10 renal it was 106%; in the experiment with ACHN renal it was 96.7%; in the experiment with CAKI-1 renal, 86.7%; with A498 renal, 97.5%. Besides, the growth with CCRF-CEM leukemia is 106%; in the experiment on MOLT-4 leukemia it was 81.3%.
Consider `O=C1/C(=C/c2ccc(F)c(F)c2)CN(C(=O)C(Cl)Cl)C/C1=C\c1ccc(F)c(F)c1`, for which the growth was -74.9% (active) in the experiment on HCT-15 colon; -26.6% (active) with HT29 colon; -84.7% (active) with SNB-75 CNS; -93.1% (active) with SNB-19 CNS; -99.3% (active) in the experiment on U251 CNS; -85.2% (active) in the experiment on PC-3 prostate. Further, the growth is -95.3% (active) with SK-MEL-5 melanoma; -85.2% (active) in the experiment with UACC-62 melanoma; -90.1% (active) with LOX IMVI melanoma; -92.6% (active) in the experiment on SK-MEL-28 melanoma; -53.4% (active) in the experiment on SK-MEL-2 melanoma; -93.7% (active) in the experiment with EKVX NSCLC. In addition, the growth in the experiment on SN12C renal is -75.3% (active); in the experiment on UO-31 renal, -97.9% (active); in the experiment with TK-10 renal, -94.6% (active); in the experiment with ACHN renal, -100% (active); with CAKI-1 renal it was -92.1% (active); in the experiment on A498 renal it was -96.8% (active). For the same compound, the results for the growth in the experiment on CCRF-CEM leukemia and in the experiment with MOLT-4 leukemia were -3.13% (active) and -21% (active), respectively.
For the compound `COc1cc(-c2nc(SCCC(C)C)nc(Nc3ccc(F)cc3)c2C#N)cc(OC)c1OC`, the growth in the experiment with HCT-15 colon is 88.8%; in the experiment on HT29 colon it was 55%; in the experiment on SNB-75 CNS, 30.8%; in the experiment on SNB-19 CNS it was 45.5%; in the experiment with U251 CNS, 29.7%; in the experiment with PC-3 prostate it was 75.9%. Further, the growth in the experiment on SK-MEL-5 melanoma was 97.6%; in the experiment on UACC-62 melanoma it was 80.5%; in the experiment on LOX IMVI melanoma it was 79.2%; with SK-MEL-28 melanoma, 104%; in the experiment with SK-MEL-2 melanoma, 101%; with EKVX NSCLC it was 85%. The growth in the experiment on SN12C renal was 64.6%; with UO-31 renal, 64.6%; in the experiment with TK-10 renal it was 41.4%; in the experiment with ACHN renal it was 34.1%; in the experiment on CAKI-1 renal it was 49.6%; in the experiment on A498 renal, 62.5%. Further, the growth with CCRF-CEM leukemia was 91.4%; in the experiment on MOLT-4 leukemia, 83.4%.
Turning to `Cc1ccc(C(=O)c2ccc(CC(=O)N=Nc3c(O)[nH]c4ccc(OC(F)(F)F)cc34)n2C)cc1`, the growth in the experiment with HCT-15 colon was 93.3%; in the experiment with HT29 colon it was 107%; with SNB-75 CNS, 82.1%; in the experiment with SNB-19 CNS, 94%; in the experiment on U251 CNS it was 97%; in the experiment on PC-3 prostate it was 98.6%. The growth in the experiment with SK-MEL-5 melanoma was 97.3%; with UACC-62 melanoma, 106%; in the experiment with LOX IMVI melanoma, 89.8%; in the experiment on SK-MEL-28 melanoma it was 99.9%; with SK-MEL-2 melanoma, 95.9%; with EKVX NSCLC, 75.5%. Besides, the growth in the experiment with SN12C renal is 95%; in the experiment on UO-31 renal it was 72.7%; in the experiment with TK-10 renal, 137%; with ACHN renal, 93.8%; with CAKI-1 renal, 91.1%; with A498 renal, 86.7%. Moreover, the growth in the experiment with CCRF-CEM leukemia was 99.1%; in the experiment with MOLT-4 leukemia it was 89.4%.
Consider `O=C1C(Nc2ccc(Cl)cc2)=C(I)C(=O)c2ncccc21`, for which the growth was -40.4% (active) in the experiment with HCT-15 colon; 43.1% in the experiment with HT29 colon; 19.4% in the experiment with SNB-75 CNS; 69.3% in the experiment with SNB-19 CNS; 30.3% in the experiment on U251 CNS; 37.1% in the experiment with PC-3 prostate. Besides, the growth in the experiment on SK-MEL-5 melanoma is -39.8% (active); with UACC-62 melanoma, -7.27% (active); in the experiment on LOX IMVI melanoma it was -68.6% (active); in the experiment with SK-MEL-28 melanoma, 39%; in the experiment with SK-MEL-2 melanoma, 70%; in the experiment with EKVX NSCLC, 62.2%. In addition, the growth was -22.1% (active) with SN12C renal; -51% (active) in the experiment with UO-31 renal; 47.5% in the experiment with TK-10 renal; -98.8% (active) with ACHN renal; -17% (active) in the experiment with CAKI-1 renal; 99.6% in the experiment with A498 renal. Also, the growth is 6.74% (active) with CCRF-CEM leukemia and -1.19% (active) in the experiment with MOLT-4 leukemia.
